Drawing on PubChem BioAssay (NCATS), this text covers Potency, outcome and Z-AUC for 19 compounds.

Inconclusive results are not listed. Where a call stands in place of a potency, no number is given. Activity calls are given as the source filed them. Unless noted, the call rests on the fitted dose curve; in most records, active means well fitted curve in the direction sought with a large enough effect; inconclusive means small, poorly fitted or top-dose-only effect, or another doubt; inactive means no such curve, though single readings can be large; an effect the other way counts as inactive or inconclusive.

The target of assay [1] is Calcium and integrin-binding protein 1 (Homo sapiens) (UniProt Q99828). Put plainly: Primary qHTS for Identification of Calcium Integrin Binding Protein 1 (CIB1) Competitor (AID 1508620).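 Further: GST tagged CIB1 binding a fluorescein labelled alphaIIb integrin peptide tracer; top concentration of the series differs between compounds.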 The procedure, abridged:
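Fluorescence polarization competition: GST-tagged CIB1 (1 uM final) preincubated with compound 15 min at room temperature, then FITC-labelled alphaIIb peptide (100 nM final) added. After 15 min at room temperature, polarization read at Ex 480/Em 540.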

The target in assay [2] is N-terminal Xaa-Pro-Lys N-methyltransferase 1 (Homo sapiens) (UniProt Q9BV86). Put plainly: Confirmatory qHTS for Inhibitors of N-terminal methyltransferase 1 (NTMT1): MTaseGlo Assay (AID 1645874). Further: potency means the concentration at half of the fitted maximal effect; nearly all actives have a fitted effect of over 65% in size. In outline:
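Luminescent MTase-Glo read-out of SAH. 125 nM NTMT1, 100 uM SAM, 1 uM SPKRIA substrate, 30 min RT reaction after 15 min compound preincubation. Normalized to no-enzyme and DMSO controls; Hill fit.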
(In general: qHTS replaces the single test concentration by a dilution series.)

In assay [3] the target is Glutathione peroxidase 1 (Homo sapiens) (UniProt P07203). The assay is described as follows: Primary qHTS Assay for Inhibitors of Recombinant Selenoprotein Glutathione Peroxidase 1 (GPX1) (AID 1845191). Further: nearly all actives have a fitted effect of over 65% in size. In outline: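 GR-coupled assay: compounds preincubated 30 min at room temperature with GPX1, then reaction started with CHP; final 10 nM GPX1, 1 mM GSH, 0.5 mM CHP, 0.5 mM NADPH, 100 nM GR, 0.01% BSA, pH 7.5 Tris buffer. NADPH fluorescence (340/450 nm) read at 0 and 15 min.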
Sequence of Glutathione peroxidase 1 (Homo sapiens) (P07203 whole entry, looked up): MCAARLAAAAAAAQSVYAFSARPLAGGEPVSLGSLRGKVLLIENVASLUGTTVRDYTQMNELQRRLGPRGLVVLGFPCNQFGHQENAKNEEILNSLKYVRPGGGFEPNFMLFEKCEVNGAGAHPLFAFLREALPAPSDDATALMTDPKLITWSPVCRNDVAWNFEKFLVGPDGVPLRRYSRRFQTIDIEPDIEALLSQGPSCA

Assay [4] addresses Mitogen-activated protein kinase 10 (Mus musculus) (UniProt Q61831). Put plainly: JNK3 AlphaScreen Assay (AID 530; active means well fitted curve in either direction with a large enough effect, not every such curve was filed as active;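 further: kinase came from lysate of stimulated human HepG2 cells; signal reports phosphorylation of biotinylated GST-cJun 1-79 at Ser73 with 10 µM ATP; series mostly up to about 57 µM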). The procedure, abridged: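 qHTS format: compounds tested as titrations against IL-1beta/TNF-alpha-activated HepG2 lysate JNK3 with biotin-GST-cJun substrate and 10 uM ATP at room temperature. Loss of anti-phospho-cJun AlphaScreen signal indicates inhibition.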
The target in assay [5] is Cytochrome P450 3A4 (Homo sapiens) (UniProt P08684). Put plainly: qHTS Assay for Inhibitors and Substrates of Cytochrome P450 3A4 (AID 884). Further: series mostly up to about 57 µM; nearly all actives have a fitted effect of over 50% in size. In outline: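 20 nM human CYP3A4 with 25 uM Luciferin-PPXE (at KM) in 200 mM KPO4, preincubated 10 min with compound; NADPH regeneration started a 60 min RT reaction. Luciferin detected by luminescence, normalized to 57 uM ketoconazole as full inhibition.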
Sequence of Cytochrome P450 3A4 (Homo sapiens) (P08684 whole entry, looked up): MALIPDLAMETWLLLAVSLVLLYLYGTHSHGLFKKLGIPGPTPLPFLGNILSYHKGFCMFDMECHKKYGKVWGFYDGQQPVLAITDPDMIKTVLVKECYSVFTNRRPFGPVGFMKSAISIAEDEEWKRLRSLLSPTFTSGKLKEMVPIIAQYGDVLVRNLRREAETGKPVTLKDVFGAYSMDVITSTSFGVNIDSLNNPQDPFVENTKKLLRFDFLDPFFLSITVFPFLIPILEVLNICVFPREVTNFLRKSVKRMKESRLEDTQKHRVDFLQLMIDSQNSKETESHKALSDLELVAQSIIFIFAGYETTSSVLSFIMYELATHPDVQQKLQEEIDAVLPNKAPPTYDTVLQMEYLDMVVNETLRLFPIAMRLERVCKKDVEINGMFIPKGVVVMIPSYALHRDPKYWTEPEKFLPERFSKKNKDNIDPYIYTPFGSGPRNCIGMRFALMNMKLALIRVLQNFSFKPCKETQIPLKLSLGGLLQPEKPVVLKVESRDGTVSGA

The target of assay [6] is Rap guanine nucleotide exchange factor 3 (Homo sapiens) (UniProt O95398). The assay is described as follows: Confirmatory qHTS for agonist of cAMP-regulated guanine nucleotide exchange factor 3 (EPAC1) (AID 1645881).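 Further: EPAC1 catalysed release of BODIPY-GDP from Rap1B seen as fluorescence loss; nearly all actives have a fitted effect of over 75% in size.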
Sequence of Rap guanine nucleotide exchange factor 3 (Homo sapiens) (O95398 whole entry, looked up): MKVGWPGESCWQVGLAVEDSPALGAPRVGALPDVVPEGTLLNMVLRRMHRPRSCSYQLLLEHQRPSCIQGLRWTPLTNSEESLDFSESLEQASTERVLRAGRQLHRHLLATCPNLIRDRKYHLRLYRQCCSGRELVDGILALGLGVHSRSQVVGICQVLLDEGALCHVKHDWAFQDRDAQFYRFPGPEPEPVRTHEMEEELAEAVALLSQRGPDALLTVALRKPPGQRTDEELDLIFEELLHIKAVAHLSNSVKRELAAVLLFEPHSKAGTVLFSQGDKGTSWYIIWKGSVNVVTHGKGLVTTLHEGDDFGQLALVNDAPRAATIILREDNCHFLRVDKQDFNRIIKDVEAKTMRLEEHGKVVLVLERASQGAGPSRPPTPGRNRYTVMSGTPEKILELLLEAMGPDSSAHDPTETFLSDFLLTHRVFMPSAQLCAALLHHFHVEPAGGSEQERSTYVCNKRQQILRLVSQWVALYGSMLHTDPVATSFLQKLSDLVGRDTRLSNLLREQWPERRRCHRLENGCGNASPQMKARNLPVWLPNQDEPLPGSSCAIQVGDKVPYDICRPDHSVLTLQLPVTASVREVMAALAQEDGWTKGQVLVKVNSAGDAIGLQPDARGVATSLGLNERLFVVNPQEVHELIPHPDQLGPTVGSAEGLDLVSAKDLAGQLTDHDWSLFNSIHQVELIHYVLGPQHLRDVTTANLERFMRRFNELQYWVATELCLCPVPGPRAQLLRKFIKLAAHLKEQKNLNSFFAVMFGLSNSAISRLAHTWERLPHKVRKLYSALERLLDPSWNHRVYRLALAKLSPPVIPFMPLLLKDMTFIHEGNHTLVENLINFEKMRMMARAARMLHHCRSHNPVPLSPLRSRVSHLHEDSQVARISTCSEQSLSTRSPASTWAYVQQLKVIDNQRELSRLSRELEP
The target of assay [7] is Rap guanine nucleotide exchange factor 4 (Homo sapiens) (UniProt Q8WZA2). The assay is described as follows: Confirmatory qHTS for agonist of cAMP-regulated guanine nucleotide exchange factor 4 (EPAC2) (AID 1645884).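 Further: nucleotide exchange releases bodipy-GDP from Rap1 and this lowers its fluorescence; nearly all actives have a fitted effect of over 65% in size.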
Sequence of Rap guanine nucleotide exchange factor 4 (Homo sapiens) (Q8WZA2 whole entry, looked up): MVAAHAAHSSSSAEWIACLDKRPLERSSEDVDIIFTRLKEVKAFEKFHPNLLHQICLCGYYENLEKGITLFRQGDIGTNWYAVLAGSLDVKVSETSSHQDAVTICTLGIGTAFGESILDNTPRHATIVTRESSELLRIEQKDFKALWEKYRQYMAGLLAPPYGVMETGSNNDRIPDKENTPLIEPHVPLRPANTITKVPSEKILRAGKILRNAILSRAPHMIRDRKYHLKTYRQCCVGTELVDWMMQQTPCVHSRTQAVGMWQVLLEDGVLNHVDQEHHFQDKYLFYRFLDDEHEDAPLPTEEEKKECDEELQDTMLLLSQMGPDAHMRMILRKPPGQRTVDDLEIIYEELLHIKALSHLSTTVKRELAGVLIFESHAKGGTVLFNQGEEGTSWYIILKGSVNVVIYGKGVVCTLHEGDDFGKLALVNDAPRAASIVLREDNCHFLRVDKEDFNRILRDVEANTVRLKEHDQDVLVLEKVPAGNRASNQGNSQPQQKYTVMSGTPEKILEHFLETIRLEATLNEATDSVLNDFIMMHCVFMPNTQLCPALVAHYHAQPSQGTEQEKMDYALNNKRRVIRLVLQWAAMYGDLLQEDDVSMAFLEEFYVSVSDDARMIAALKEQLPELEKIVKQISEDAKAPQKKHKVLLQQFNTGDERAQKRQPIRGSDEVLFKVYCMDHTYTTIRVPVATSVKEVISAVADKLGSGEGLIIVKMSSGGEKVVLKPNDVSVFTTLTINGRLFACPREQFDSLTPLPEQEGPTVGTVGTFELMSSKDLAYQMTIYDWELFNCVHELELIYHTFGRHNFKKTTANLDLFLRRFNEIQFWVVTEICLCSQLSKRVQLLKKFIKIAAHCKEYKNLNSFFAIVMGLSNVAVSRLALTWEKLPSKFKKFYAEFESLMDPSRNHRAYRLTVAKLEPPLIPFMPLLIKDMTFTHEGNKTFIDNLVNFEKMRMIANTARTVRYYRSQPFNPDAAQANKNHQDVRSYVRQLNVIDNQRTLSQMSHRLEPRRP
For assay [8] the target is unchanged. The assay is described as follows: Confirmatory qHTS for antagonist of cAMP-regulated guanine nucleotide exchange factor 4 (EPAC2) (AID 1645885). Further: nearly all actives have a fitted effect of over 25% in size.
The target in assay [9] is Rap guanine nucleotide exchange factor 3 (Homo sapiens) (UniProt O95398). Put plainly: Counterscreen qHTS for antagonist of cAMP-regulated guanine nucleotide exchange factor 3 (EPAC1) (AID 1645888).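 Further: fluorescence loss as bound BODIPY-GDP is released from Rap1B.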 In outline: (§1)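 Rap1B–BODIPY-GDP (250 nM) with 50 uM GDP; compounds pin-transferred to 9.74 nM–152 uM final (activator) or from 7.32 nM upwards (inhibitor). Fluorescence Ex/Em 480/540 nm read at 5 and 30 min, then after adding cAMP or buffer, at room temperature.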
(In general: The purpose of a counterscreen is to sort out artefacts and off-target activity.)

The target is the same in assay [10]. The assay is described as follows: Counterscreen qHTS for agonist of cAMP-regulated guanine nucleotide exchange factor 3 (EPAC1) (AID 1645889). Further: nearly all actives have a fitted effect of over 40% in size. The procedure, abridged: as §1
Assay [11] addresses Tyrosyl-DNA phosphodiesterase 1 (Homo sapiens) (UniProt Q9NUW8). Put plainly: Confirmation Assay for Inhibitors of Tyrosyl-DNA Phosphodiesterase (TDP1) (AID 489007). Further: potency means the concentration at half of the fitted maximal effect; nearly all actives have a fitted effect of over 40% in size. As to conditions: recombinant human TDP1 enzymatic activity, dose-response. The procedure, abridged:
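Confirmation of primary-screen follow-ups in a qHTS format. Substrate cleavage by Tdp1 (1 nM) of a 3'-phosphotyrosine-FITC, 5'-biotin oligo (15 nM) was monitored as decreased AlphaScreen signal after a 5 min room-temperature reaction.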

The target of assay [12] is Phospholipid hydroperoxide glutathione peroxidase GPX4 (Homo sapiens) (UniProt P36969). Put plainly: Primary qHTS Assay for Inhibitors of Recombinant Selenoprotein Glutathione Peroxidase 4 (GPX4) (AID 1845192). Further: series mostly up to about 50 µM; nearly all actives have a fitted effect of over 65% in size. As to conditions: outcome: dose series up to 50 µM unless noted. In outline: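 GR-coupled assay: recombinant GPX4 preincubated 30 min with compound at room temperature; final 200 nM GPX4, 1 mM GSH, 0.5 mM cumene hydroperoxide, 0.5 mM NADPH, 100 nM GR, 0.01% BSA, pH 7.5 Tris. NADPH fluorescence (340/450 nm) read at 0 and 15 min.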
Sequence of Phospholipid hydroperoxide glutathione peroxidase GPX4 (Homo sapiens) (P36969 whole entry, looked up): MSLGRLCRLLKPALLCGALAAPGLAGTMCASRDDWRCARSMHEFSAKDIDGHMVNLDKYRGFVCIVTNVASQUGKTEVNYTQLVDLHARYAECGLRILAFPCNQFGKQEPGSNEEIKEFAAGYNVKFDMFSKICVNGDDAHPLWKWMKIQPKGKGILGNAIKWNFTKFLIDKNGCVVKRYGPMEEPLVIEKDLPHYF

The nature of assay [13]: qHTS drug screen for cell cycle checkpoint inhibitors in PARPi-resistant BRCA-mutant ovarian cancer cell lines. (AID 1963452; calls by dose curve). The settings on record: PEO1/OlaR viability, CellTiter-Glo luminescence, 96 h, stronger effect = lower value. In outline:
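PEO1, PEO4 and PEO1/OlaR ovarian cancer cells, 600 per well, exposed 96 h at 37C to a dilution series. Viability read by CellTiter-Glo luminescence, normalized to DMSO and empty wells; activity summarized as Z-AUC.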

Sequence of Calcium and integrin-binding protein 1 (Homo sapiens) (Q99828 whole entry, looked up): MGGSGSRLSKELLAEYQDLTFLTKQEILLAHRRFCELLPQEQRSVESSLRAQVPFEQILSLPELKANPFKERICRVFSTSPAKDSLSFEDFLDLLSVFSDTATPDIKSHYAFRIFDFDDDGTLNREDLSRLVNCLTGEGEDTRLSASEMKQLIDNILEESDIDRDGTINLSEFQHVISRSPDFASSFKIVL
Sequence of Tyrosyl-DNA phosphodiesterase 1 (Homo sapiens) (Q9NUW8 whole entry, looked up): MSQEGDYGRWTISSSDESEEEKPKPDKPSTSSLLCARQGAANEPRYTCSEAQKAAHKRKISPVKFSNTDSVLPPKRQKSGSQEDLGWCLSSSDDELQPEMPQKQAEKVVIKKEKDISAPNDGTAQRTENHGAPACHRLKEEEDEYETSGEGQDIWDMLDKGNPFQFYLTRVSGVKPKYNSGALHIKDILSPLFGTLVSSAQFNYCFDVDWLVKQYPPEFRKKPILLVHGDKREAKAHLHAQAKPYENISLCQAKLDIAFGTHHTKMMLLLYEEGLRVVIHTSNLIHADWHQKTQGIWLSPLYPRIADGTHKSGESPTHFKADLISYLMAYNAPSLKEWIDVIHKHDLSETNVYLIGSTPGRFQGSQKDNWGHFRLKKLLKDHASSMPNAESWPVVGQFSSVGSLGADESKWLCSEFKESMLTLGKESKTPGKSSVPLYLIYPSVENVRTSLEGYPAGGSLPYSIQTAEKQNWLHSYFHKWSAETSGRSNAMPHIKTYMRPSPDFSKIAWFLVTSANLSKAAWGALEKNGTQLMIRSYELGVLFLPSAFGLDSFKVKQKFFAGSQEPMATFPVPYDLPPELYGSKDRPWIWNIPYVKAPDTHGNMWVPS
Sequence of N-terminal Xaa-Pro-Lys N-methyltransferase 1 (Homo sapiens) (Q9BV86 whole entry, looked up): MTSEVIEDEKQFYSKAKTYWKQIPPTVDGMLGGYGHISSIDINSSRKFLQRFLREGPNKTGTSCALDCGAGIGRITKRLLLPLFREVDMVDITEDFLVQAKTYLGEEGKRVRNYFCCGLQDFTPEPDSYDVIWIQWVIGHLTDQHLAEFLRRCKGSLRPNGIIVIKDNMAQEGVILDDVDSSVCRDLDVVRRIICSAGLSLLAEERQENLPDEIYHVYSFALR

For `COc1ccc(C2=Nn3c(nnc3-c3ccccc3F)SC2)cc1OC1CCCC1`, the Potency result in assay [1] is “inactive”. Also, in assay [2], the Potency is 24.5 µM (active).

Take `O=C1CCCC2=C1C(c1ccccc1I)N=C(Nc1nc3ccccc3o1)N2` (configuration not stated): the Potency result in assay [1] and in [3] was “inactive” in each case.

`CCCn1c(C)nc2c(NCCOC)nc(C)nc21`: the call in assay [4] was inactive. In addition, the Potency entry in assay [5] and in assay [1] was “inactive” each time.

As to `Cc1ccc(NS(=O)(=O)c2cc3c(cc2Cl)CCC(=O)N3)cc1Cl`, the Potency result in [1] and in assay [3] was “inactive” throughout.

As for `CC(C)(C)n1nc(Cc2cccc([N+](=O)[O-])c2)c2c(N)ncnc21`, the Potency entry in assay [1] and in [3] was “inactive” in each case.

Take `COC(=N)c1nc2ccc3ncnc(Nc4ccc(F)cc4Br)c3c2s1`: the Potency result in assay [1] and in assay [3] was “inactive” each time.

In the case of `Cc1nc(N2CCOCC2)c2nc(-c3ccccc3)n(CCCN(C)C)c2n1`, the outcome in assay [4] was inactive. Besides, in assay [1], the Potency result was “inactive”.

On to `CCOc1ccccc1CNc1ncnc2ccc(-c3c(C)noc3C)cc12`, for which the Potency result in assay [1] and in assay [8] was “inactive” each time. Besides, the compound was called inactive in assay [6], in assay [7], in assay [9] and in [10].

For the compound `Cc1ccc(NC(=O)CN2C(=O)N/C(=C\c3cccn3-c3cccc(C(=O)O)c3)C2=O)cc1`, the Potency in [11] is 1.12 µM (active). In addition, the Potency entry in assay [1] is “inactive”.

For the compound `CCCn1c(C)nc2c(NCCN(C(C)C)C(C)C)nc(C)nc21`, the result in [4] was inactive. Besides, the Potency result in assay [5] and in assay [1] was “inactive” throughout.

Turning to `Cc1ccc(NS(=O)(=O)c2cc3c(cc2N[C@H](C)CO)NC(=O)CC3)cc1C`, the Potency result in [1] and in assay [3] was “inactive” each time.

Take `CCCn1c(-c2ccc(F)cc2)nc2c(NCCN(C)C)nc(C)nc21`: in assay [4], the compound was called inactive. The Potency result in assay [5] and in [1] was “inactive” in each case.

Regarding `Fc1ccc(CSc2nc3ncc(Br)cc3[nH]2)cc1`, the Potency in assay [11] is 56.2 µM (active). Besides, the Potency entry in [1] is “inactive”.

Turning to `CCCn1c(C)nc2c(NCC(C)(C)CN(C)C)nc(C)nc21`, the call in assay [4] was inactive. In addition, the Potency result in [5] and in [1] was “inactive” in each case.

Turning to `CCN(CC)CCCC(C)n1c(-c2ccccc2)nc2c(NCCO)nc(C)nc21` (configuration not stated), the result in [4] was inactive. Also, in assay [1], the Potency result is “inactive”.

For the compound `[2H]C([2H])(Nc1nc(-c2ccccc2C([2H])(C([2H])([2H])[2H])C([2H])([2H])[2H])ncc1C)c1ccc(-n2ccnn2)cc1`, the Potency entry in [1], in [3] and in assay [12] was “inactive” in each case. Besides, the Z-AUC in assay [13] is -0.917 (inactive); in assay [13] (measured here: PEO1 parental Z-AUC) it was -1.16; in assay [13] (measured here: PEO4 Z-AUC), -0.866.

As to `CCCn1c(C)nc2c(NC3CCN(Cc4ccccc4)CC3)nc(C)nc21`, the compound was called inactive in assay [4]. For the same compound, the Potency result in assay [5] and in [1] was “inactive” each time.

`CCCn1c(C)nc2c(NCCN(C)C)nc(C)nc21`: the outcome in assay [4] was inactive. Besides, the Potency entry in assay [5] and in assay [1] was “inactive” throughout.

`CCCn1c(C)nc2c(NCCCN(CC)CC)nc(C)nc21`: the compound was classed as inactive in assay [4]. For the same compound, in assay [1], the Potency entry was “inactive”.
